Results taken from PubChem BioAssay (NCATS).
Results filed as inconclusive are left out. Active and inactive are the calls of the source. Calls come from the whole dose curve.

Molecular target: Peroxisome proliferator-activated receptor delta (Homo sapiens) (UniProt Q03181)
Assay: qHTS assay for small molecule agonists of peroxisome proliferator-activated receptor delta signaling (AID 588534);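 note: 0% = DMSO basal wells and 100% = positive control agonist at 10 µM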
Conditions: HEK293T PPARdelta-UAS-bla, beta-lactamase ratio, 18 h; series mostly up to 76.7 µM; activation: at the top concentration
Outline: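 EC50 and efficacy values derive from Hill fits of a concentration series in a beta-lactamase reporter cell assay. Exposure is 18 hrs at 37 C, with CCF4 fluorescence as the readout.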

Chain of Peroxisome proliferator-activated receptor delta (Homo sapiens) (Q03181 whole entry, looked up): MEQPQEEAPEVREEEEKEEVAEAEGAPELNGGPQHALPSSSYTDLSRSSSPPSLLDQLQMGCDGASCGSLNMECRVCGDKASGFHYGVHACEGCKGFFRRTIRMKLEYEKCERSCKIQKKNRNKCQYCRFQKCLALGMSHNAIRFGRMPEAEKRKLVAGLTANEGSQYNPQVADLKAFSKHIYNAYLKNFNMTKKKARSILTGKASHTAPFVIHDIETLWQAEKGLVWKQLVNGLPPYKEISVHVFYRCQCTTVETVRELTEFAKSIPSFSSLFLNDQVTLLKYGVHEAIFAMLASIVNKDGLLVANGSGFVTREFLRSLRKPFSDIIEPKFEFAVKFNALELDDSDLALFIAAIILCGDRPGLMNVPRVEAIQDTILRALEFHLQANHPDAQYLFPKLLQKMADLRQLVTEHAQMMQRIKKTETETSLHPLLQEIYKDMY

| Compound | activation | outcome |
| --- | --- | --- |
| C=C(C)C(=O)OCCC[Si](OC)(OC)OC | -3.67% (inactive) |  |
| NC(=O)c1ccc([N+](=O)[O-])cc1 | 3.53% (inactive) |  |
| CCCCCc1ccc(N)cc1 | -2.01% (inactive) |  |
| CCN(Cc1ccccc1)c1ccccc1 | 8.32% (inactive) |  |
| CCCCCCCCCCCCCCC(=O)OC | -3.73% (inactive) |  |
| CCCCCCCC/C=C\CCCCCCCCO | -1.04% (inactive) |  |
| CCCCC(CC)CN1C(=O)C2C3C=CC(C3)C2C1=O (stereo not given) | 10.9% (inactive) |  |
| Cc1ccc(C)c([N+](=O)[O-])c1 | 17% (inactive) |  |
| CCCCC(CC)COC(=O)/C=C\C(=O)OCC(CC)CCCC (stereo not given) | 3.59% (inactive) |  |
| CCCC=O | 3.07% (inactive) |  |
| Cc1ccc(S(=O)(=O)Oc2ccc(N=Nc3ccc(-c4ccc(N=Nc5c(O)ccc6cc(S(=O)(=O)O)cc(S(=O)(=O)O)c56)c(C)c4)cc3C)cc2)cc1 | 3.72% (inactive) |  |
| CCCCCCCCCCCCCC(=O)OC | 3.31% (inactive) |  |
| CC1=CC(C)(C)Nc2ccccc21 |  | inactive |
| C=CC(=O)NC(C)(C)CS(=O)(=O)O | -4.31% (inactive) |  |
| CCCCCCCC(=O)OC | -1.86% (inactive) |  |
| C=CCOC(=O)CC(C)C | -6.24% (inactive) |  |
| CC(=O)c1ccccc1[N+](=O)[O-] | 10.3% (inactive) |  |
| CC1=C2[C@@H]([C@H](C)CC[C@H]2/C=C(\C)C(=O)O)[C@H](O)C1 | -10.4% (inactive) |  |
| CCSC(=O)N(CC(C)C)CC(C)C | 5.27% (inactive) |  |
| O=C1CCCC/C=C/CCCCCCCCCO1 | -1.89% (inactive) |  |

| Compound | activation | outcome |
| --- | --- | --- |
| COC(=O)c1cccc(C(=O)OC)c1 | 1.38% (inactive) |  |
| CCCOCC(C)O (stereo not given) | 2.4% (inactive) |  |
| CNc1ccccc1 | -5.3% (inactive) |  |
| O=C(O)c1ccc(C(=O)O)c(C(=O)O)c1 | 3.02% (inactive) |  |
| CC(=O)OCc1ccco1 | -2.84% (inactive) |  |
| O=C1OC2(c3cc(Br)c(O)c(Br)c3Oc3c2cc(Br)c(O)c3Br)c2c(Cl)c(Cl)c(Cl)c(Cl)c21 | -13.2% (inactive) |  |
| c1ccc(OCCOc2ccccc2)cc1 | -0.21% (inactive) |  |
| CS(=O)(=O)c1ccc(Cl)cc1 | -3.46% (inactive) |  |
| C[C@H]1C[C@H]2[C@@H]3CCC4=CC(=O)C=C[C@]4(C)[C@@]3(F)[C@@H](O)C[C@]2(C)[C@@]1(O)C(=O)CO | -8.29% (inactive) |  |
| CC/C=C/C#N | 15.1% (inactive) |  |
| OCCOCCOCCOCCOCCO | 0.347% (inactive) |  |
| O=Cc1ccc(Cl)cc1 | 6.39% (inactive) |  |
| CCN(Cc1cccc(S(=O)(=O)O)c1)c1ccc(C(=C2C=CC(=[N+](CC)Cc3cccc(S(=O)(=O)[O-])c3)C=C2)c2ccccc2)cc1 | -6.62% (inactive) |  |
| O=C(O)c1ccccc1C(=O)O | 0.141% (inactive) |  |
| COc1ccc(N)c(OC)c1 | -5.72% (inactive) |  |
| C[Si]1(C)O[Si](C)(C)O[Si](C)(C)O[Si](C)(C)O[Si](C)(C)O1 | 1.92% (inactive) |  |
| CO[Si](CCCNCCN)(OC)OC | 5.98% (inactive) |  |
| OC1CCCC1 | -2.62% (inactive) |  |
| CC(C)OCC1CO1 (stereo not given) | -1.73% (inactive) |  |
| Cc1ccc(N(C)C)cc1 | -5.09% (inactive) |  |
